Assay [1] in a line: qHTS assay to test for compound auto fluorescence at 535 nm (green) in HEK293 cells (AID 720680).
A short description of assay [2]: qHTS assay to test for compound auto fluorescence at 460 nm (blue) in HEK293 cell free culture (AID 720681). Further: potency means the concentration at half of the fitted maximal effect. The method in brief: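 Compounds were added to cell-free DMEM with 10% FBS and fluorescence read directly. The blue channel used 405 nm excitation and 460 nm emission, with triamterene as the reference fluorophore.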
A short description of assay [3]: qHTS assay to test for compound auto fluorescence at 535 nm (green) in HEK293 cell free culture (AID 720682). The method in brief: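 Steps: dispense DMEM/10% FBS into empty wells; pin in compound or DMSO; measure fluorescence at 485/535 nm. Values are fluorescein equivalents.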
Background: Quantitative high-throughput screening tests each substance at several concentrations.

Assay [4] can be described thus: qHTS assay to test for compound auto fluorescence at 590 nm (red) in HEK293 cell free culture (AID 720683). The method in brief: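 Cell-free wells of DMEM with 10% FBS received compound, and intrinsic fluorescence was read at excitation/emission 540/590 nm. Values expressed as equivalence to Rose Bengal sodium.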
Assay [5] can be described thus: qHTS assay to test for compound auto fluorescence at 590 nm (red) in HepG2 cell free culture (AID 720684). Summed up: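 Compound was pinned into wells holding MEM with 10% FBS and no cells, and red fluorescence was read at Ex/Em 540/590 nm. Signal is expressed as auto fluorescence equivalency relative to Rose Bengal sodium.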
A short description of assay [6]: qHTS assay to test for compound auto fluorescence at 460 nm (blue) in HepG2 cell free culture (AID 720685). Further: potency means the concentration at half of the fitted maximal effect. Summed up: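 Compound (23 nL) or DMSO pinned into cell-free MEM with 10% FBS; blue fluorescence read at 405/460 nm excitation/emission, expressed as auto-fluorescence equivalency to triamterene.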
The nature of assay [7]: qHTS assay to test for compound auto fluorescence at 535 nm (green) in HepG2 cell free culture (AID 720686).
A short description of assay [8]: qHTS assay to test for compound auto fluorescence at 460 nm (blue) in HepG2 cells (AID 720687). Further: potency means the concentration at half of the fitted maximal effect. The method in brief: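 HepG2 cells in MEM with 10% FBS, attached overnight at 37 C, were exposed to compound or DMSO for 1 hr at 37 C, 5% CO2. Blue fluorescence was read at 405/460 nm, with triamterene as reference fluorophore.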
For assay [9], the target named is Glucocorticoid receptor (Homo sapiens) (UniProt P04150). Nature of the assay: qHTS assay to identify small molecule agonists of the glucocorticoid receptor (GR) signaling pathway (AID 720691; active means well fitted activation curve with a large enough effect in the signal ratio in the repeat runs, not every such curve was filed as active; the % refers to the signal ratio). The following applies: GR-bla HeLa, beta-lactamase reporter ratio, 18 h; activation: at 62.4 µM (top of the series). The method in brief: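 GR-bla HeLa cells carrying a GRE-driven beta-lactamase reporter, exposed to compounds for 18 h at 37 C. Reporter activation read as fluorescence after 2 h with LiveBLAzer B/G FRET substrate at room temperature.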
Chain of Glucocorticoid receptor (Homo sapiens) (P04150 whole entry, looked up): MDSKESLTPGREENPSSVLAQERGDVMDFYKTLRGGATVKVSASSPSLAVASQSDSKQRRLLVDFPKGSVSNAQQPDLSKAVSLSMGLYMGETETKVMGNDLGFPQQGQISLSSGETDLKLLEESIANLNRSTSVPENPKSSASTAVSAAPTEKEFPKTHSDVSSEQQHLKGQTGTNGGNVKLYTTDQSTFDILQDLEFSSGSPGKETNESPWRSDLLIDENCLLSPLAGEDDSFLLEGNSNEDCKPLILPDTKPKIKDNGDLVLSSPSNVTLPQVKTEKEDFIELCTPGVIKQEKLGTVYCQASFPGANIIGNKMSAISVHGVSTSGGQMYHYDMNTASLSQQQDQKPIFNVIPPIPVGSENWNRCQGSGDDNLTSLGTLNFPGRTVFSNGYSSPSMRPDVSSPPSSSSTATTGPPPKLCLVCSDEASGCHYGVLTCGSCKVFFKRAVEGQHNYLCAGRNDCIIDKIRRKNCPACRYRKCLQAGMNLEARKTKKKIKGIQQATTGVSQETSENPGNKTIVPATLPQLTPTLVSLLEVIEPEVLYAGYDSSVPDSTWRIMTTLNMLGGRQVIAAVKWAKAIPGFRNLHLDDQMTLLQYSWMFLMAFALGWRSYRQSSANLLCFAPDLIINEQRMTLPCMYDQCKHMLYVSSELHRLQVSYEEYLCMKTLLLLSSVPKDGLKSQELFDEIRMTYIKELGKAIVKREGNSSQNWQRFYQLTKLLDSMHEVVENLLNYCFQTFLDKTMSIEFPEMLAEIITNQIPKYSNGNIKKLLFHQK

Assay [10] shares this target. The assay is described as follows: qHTS assay to identify small molecule antagonists of the glucocorticoid receptor (GR) signaling pathway (AID 720692; active means well fitted inhibition curve with a large enough effect in the signal ratio in the repeat runs, not every such curve was filed as active; the % refers to the signal ratio). The method in brief:
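GR-bla HeLa cells carrying a GRE-driven beta-lactamase reporter received compound after 4 h plating, then dexamethasone (5 nM final). After 18 h at 37C, the FRET substrate was loaded for 2 h at room temperature and fluorescence read.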

The nature of assay [11]: qHTS assay to identify small molecule antagonists of the glucocorticoid receptor (GR) signaling pathway - cell viability counter screen (AID 720693). Further: nearly all actives have a fitted effect of over 55% in size. Further: potency means the concentration at half of the fitted maximal effect.
Assay [12] is described as follows: qHTS assay for identifying genotoxic compounds that show differential cytotoxicity against isogenic chicken DT40 cell lines with known DNA damage response pathways - wild type cell line (AID 743012). Further: nearly all actives have a fitted effect of over 60% in size. Further: potency means the concentration at half of the fitted maximal effect. Summed up:
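Wild-type DT40 cells (300/well) exposed to compounds for 40 hours at 37 C/5% CO2. Viability read by CellTiter-Glo luminescence after 30 min at room temperature.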

The nature of assay [13]: qHTS assay to identify small molecule antagonists of the androgen receptor (AR) signaling pathway using the MDA cell line - cell viability counter screen (AID 743041; further: nearly all actives have a fitted effect of over 45% in size). Summed up: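 MDA-kb2 AR-luc cells (MMTV-luciferase, AR/GR responsive) treated with compounds plus R1881 agonist for 16 h at 37C. CellTiter-Fluor added at 15.5 h; fluorescence read after 30 min in the same wells.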

The nature of assay [14]: qHTS assay for identifying genotoxic compounds that show differential cytotoxicity against isogenic chicken DT40 cell lines with known DNA damage response pathways - Rev3 mutant cell line (AID 743014). Further: nearly all actives have a fitted effect of over 55% in size. Further: potency means the concentration at half of the fitted maximal effect.
Assay [15] is described as follows: qHTS assay to identify small molecule antagonists of the androgen receptor (AR) signaling pathway - cell viability counter screen (AID 743033; further: nearly all actives have a fitted effect of over 45% in size).
Assay [16] in a line: qHTS assay for identifying genotoxic compounds that show differential cytotoxicity against isogenic chicken DT40 cell lines with known DNA damage response pathways - Rad54/Ku70 mutant cell line (AID 743015). Further: nearly all actives have a fitted effect of over 60% in size. Further: potency means the concentration at half of the fitted maximal effect.
Assay [17] has as its target Androgen receptor (Homo sapiens) (UniProt P10275). Nature of the assay: qHTS assay to identify small molecule antagonists of the androgen receptor (AR) signaling pathway (AID 743035; active means well fitted inhibition curve with a large enough effect in the signal ratio in the repeat runs, not every such curve was filed as active; the % refers to the signal ratio). The method in brief:
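HEK293 cells stably carrying UAS-beta-lactamase reporter, 2,000/well, given compounds plus R1881 agonist and incubated 16 h at 37C. LiveBLAzer B/G FRET substrate then added for 2 h at room temperature before fluorescence reading.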

The target is the same in assay [18]. Nature of the assay: qHTS assay to identify small molecule agonists of the androgen receptor (AR) signaling pathway (AID 743036; active means well fitted activation curve with a large enough effect in the signal ratio in the repeat runs, with a control signal flat, not every such curve was filed as active; the % refers to the signal ratio). Summed up: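 Reporter line: GeneBLAzer AR-UAS-bla-GripTite (HEK293). Steps: plate cells, 4 h rest, add compounds, 16 h at 37C, add LiveBLAzer B/G substrate, 2 h at RT, read fluorescence.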
Assay [19] has the same target. Nature of the assay: qHTS assay to identify small molecule agonists of the androgen receptor (AR) signaling pathway using the MDA cell line (AID 743040; further: nearly all actives have a fitted effect of over 20% in size). Summed up: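 MDA-kb2 breast carcinoma cells carrying MMTV-luciferase (responsive to AR and GR), plated 5 h then treated 16 h with compounds at 37C, 0% CO2. Read-out was ONE-Glo luminescence after 30 min at room temperature.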

The target is the same in assay [20]. The assay is described as follows: qHTS assay to identify small molecule antagonists of the androgen receptor (AR) signaling pathway using the MDA cell line (AID 743042; further: nearly all actives have a fitted effect of over 55% in size). Summed up: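 MDA-kb2 breast carcinoma cells carrying MMTV-luciferase (AR/GR responsive) were co-treated with compounds and the agonist R1881 for 16 h at 37C. Inhibition read as ONE-Glo luminescence; CellTiter-Fluor fluorescence measured in parallel for cytotoxicity.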

Where “and” joins values, the source holds several entries; their conditions need not be identical. Equal entries are not always repeated. Inconclusive results are not listed. Calls of active or inactive are those of the source. Unless noted, the call rests on the fitted dose curve; in most records, active means well fitted curve in the direction sought with a large enough effect in the repeat runs; inconclusive means weak or mixed curves; inactive means no such curve, though single readings can be large; an effect the other way counts as inactive or inconclusive.
Tags describe the fitted curve by direction and shape or compound fluorescence and quenching.

Chain of Androgen receptor (Homo sapiens) (P10275 whole entry, looked up): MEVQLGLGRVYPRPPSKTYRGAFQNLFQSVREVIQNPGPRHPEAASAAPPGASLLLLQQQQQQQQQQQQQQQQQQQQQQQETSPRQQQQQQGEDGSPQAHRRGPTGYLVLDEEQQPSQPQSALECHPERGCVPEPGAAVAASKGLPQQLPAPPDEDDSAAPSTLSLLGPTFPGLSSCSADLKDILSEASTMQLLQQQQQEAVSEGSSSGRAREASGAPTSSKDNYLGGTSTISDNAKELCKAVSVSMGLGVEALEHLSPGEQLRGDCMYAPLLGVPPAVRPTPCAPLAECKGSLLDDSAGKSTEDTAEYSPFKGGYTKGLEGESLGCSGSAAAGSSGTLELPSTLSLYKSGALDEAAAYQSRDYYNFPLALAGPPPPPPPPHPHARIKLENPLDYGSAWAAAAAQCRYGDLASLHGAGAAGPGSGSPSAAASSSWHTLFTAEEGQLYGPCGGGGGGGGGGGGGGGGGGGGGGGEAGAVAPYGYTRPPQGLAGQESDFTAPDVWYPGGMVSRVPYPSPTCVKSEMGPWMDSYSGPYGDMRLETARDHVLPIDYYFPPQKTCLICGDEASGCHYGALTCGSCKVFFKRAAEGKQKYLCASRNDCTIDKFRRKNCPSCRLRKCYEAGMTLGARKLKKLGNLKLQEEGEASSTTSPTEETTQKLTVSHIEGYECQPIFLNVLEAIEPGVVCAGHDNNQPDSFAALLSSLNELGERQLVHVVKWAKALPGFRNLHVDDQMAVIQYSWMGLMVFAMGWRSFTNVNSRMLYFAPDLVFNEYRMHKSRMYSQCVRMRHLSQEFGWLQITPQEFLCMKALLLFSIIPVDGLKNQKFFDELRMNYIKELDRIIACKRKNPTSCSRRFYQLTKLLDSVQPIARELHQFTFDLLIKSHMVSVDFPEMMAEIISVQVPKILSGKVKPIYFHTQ

For the molecule `CCSCC`, the molecule was classed as inactive in [1], in assay [3], in assay [4] and in [5]. Besides, the Potency entry in assay [2], in assay [6], in assay [7], in assay [8], in assay [9] and in assay [10] was “inactive” throughout. The Potency entry in [11], in assay [12] and in assay [13] was “inactive” in each case.
For `O=c1[nH]c(=O)n([C@H]2C[C@H](O)[C@@H](CO)O2)cc1/C=C/Br`, the molecule was called inactive in [1], in assay [3], in assay [4] and in assay [5]. The Potency result in assay [2], in assay [6], in assay [7], in assay [8], in assay [9] and in assay [10] was “inactive” throughout. Besides, the Potency entry in [11], in [14], in [15] and in [13] was “inactive” in each case.
Consider `C[C@@H]1O[C@@H](OC[C@H]2O[C@@H](Oc3c(-c4ccc(OCCO)c(OCCO)c4)oc4cc(OCCO)cc(O)c4c3=O)[C@H](O)[C@@H](O)[C@@H]2O)[C@H](O)[C@H](O)[C@H]1O`, for which the outcome in assay [1], in assay [3], in assay [4] and in assay [5] was inactive. Moreover, the Potency result in assay [2], in assay [6], in assay [7], in assay [8], in assay [9] and in [10] was “inactive” in each case. Moreover, the Potency result in [12], in assay [16], in assay [15], in assay [17], in assay [18] and in assay [19] was “inactive” in each case. Moreover, the Potency entry in assay [13] and in assay [20] was “inactive” in each case.
In the case of `NC(N)=NCc1cccc(I)c1`, the call in [1], in [3], in assay [4] and in assay [5] was inactive. Moreover, the Potency result in assay [2], in assay [6], in assay [7], in assay [8], in [9] and in assay [10] was “inactive” throughout. For the same molecule, the Potency result in assay [11] and in assay [15] was “inactive” in each case. Further, the Potency in assay [14] was 8.41 µM (active) and 11.9 µM (active); in [16] it was 6.68 µM (active) and 7.5 µM (active).
Turning to `Cc1cc(CC(C)CC(C)(C)C)n(O)c(=O)c1` (stereo unspecified) (tested in a mixture with another compound), the result in assay [1], in assay [3], in assay [4] and in assay [5] was inactive. For the same molecule, the Potency entry in [2], in [6], in [7], in assay [8] and in assay [15] was “inactive” each time. Also, the Potency in assay [11] was 15.1 µM (active); in [12] it was 11.9 µM (active); in [14] it was 11.9 µM (active); in assay [16], 13.3 µM (active).
Turning to `COc1ccc(/C=C/C(=O)Nc2ccccc2C(=O)O)cc1OC`, the call in assay [1], in assay [3], in assay [4] and in assay [5] was inactive. In addition, the Potency result in assay [2], in assay [6], in assay [7], in assay [8], in assay [9] and in [11] was “inactive” each time. Moreover, the Potency entry in assay [12], in assay [15], in [19], in [13] and in assay [20] was “inactive” each time.
On to `O=C1CCC(c2ccc(-n3ccnc3)cc2)=NN1`, for which the molecule was called inactive in assay [1], in assay [3], in assay [4] and in [5]. In addition, the Potency entry in assay [2], in assay [6], in assay [7], in [8], in assay [9] and in assay [11] was “inactive” in each case. The Potency result in assay [12], in [14], in [16], in assay [15] and in assay [13] was “inactive” throughout.
On to `CC(=NCc1ccccc1)c1ccccc1O`, for which the result in [1], in [3], in assay [4] and in assay [5] was inactive. The Potency result in [2], in assay [6], in assay [7], in assay [8], in assay [11] and in assay [12] was “inactive” each time. Moreover, the Potency entry in assay [14], in assay [16], in assay [15] and in assay [13] was “inactive” each time.
In the case of `CCC(NC(C)C)C(O)c1ccc(O)c(O)c1` (stereo unspecified), the molecule was classed as inactive in [1], in [3], in assay [4] and in assay [5]. Also, the Potency result in assay [2], in assay [6], in [7], in assay [8], in assay [11] and in assay [12] was “inactive” each time. The Potency result in [14], in [16], in assay [15] and in assay [13] was “inactive” in each case.
`O=C1CCCCCCCCCCCCCC1`: the molecule was classed as inactive in assay [1], in assay [3], in [4] and in assay [5]. Further, the Potency result in assay [2], in [6], in assay [7], in assay [8], in assay [9] and in [10] was “inactive” in each case. Also, the Potency entry in [11], in [15] and in assay [13] was “inactive” throughout.
Regarding `CC(C)(S)C(=O)N[C@@H](CS)C(=O)O`, the call in assay [1], in assay [3], in assay [4] and in assay [5] was inactive. The Potency result in [2], in assay [6], in [7], in [8], in assay [9] and in [10] was “inactive” throughout. Besides, the Potency entry in assay [11], in assay [14], in [16], in assay [15] and in [13] was “inactive” throughout.
Regarding `Cc1ccc2nc(-c3ccc(N)cc3)sc2c1S(=O)(=O)O`, the call in assay [1], in assay [3], in [4] and in assay [5] was inactive. In addition, the Potency in assay [2] is 15.8 µM (active); in assay [6], 25.1 µM [fluorescent] (active); in assay [8], 22.4 µM [fluorescent] (active); in assay [16], 26.9 µM (active). Besides, the Potency result in assay [7], in assay [9], in assay [10], in [11], in assay [14] and in assay [15] was “inactive” each time. Further, the Potency entry in [13] and in assay [20] was “inactive” each time.
With `Cc1cc(C(=O)NCCc2ccc(S(=O)(=O)NC(=O)NN3CCCCCC3)cc2)no1`, the outcome in assay [1], in [3], in assay [4] and in assay [5] was inactive. Besides, the Potency result in assay [2], in assay [6], in [7], in [8], in assay [11] and in assay [12] was “inactive” throughout. Further, the Potency entry in assay [14], in [16], in assay [15], in [17], in [18] and in assay [19] was “inactive” in each case. The Potency entry in assay [13] and in assay [20] was “inactive” each time.
Turning to `Cc1ncc(C[n+]2csc(CCOP(=O)(O)O)c2C)c(N)n1`, the call in [1], in assay [3], in assay [4] and in assay [5] was inactive. Besides, the Potency entry in [2], in assay [6], in assay [7], in assay [8], in assay [9] and in [11] was “inactive” in each case. The Potency result in [14], in [16], in [15] and in assay [13] was “inactive” throughout.

Values taken from PubChem BioAssay (Tox21).
